The record followed here is PubChem BioAssay (NCATS).

Assay [1] relates to Zika virus NS2B-NS3 protease. Kind of assay: Primary screen GU AMC qHTS for Zika virus inhibitors (AID 1347154). Note: nearly all actives have a fitted effect of over 70% in size. In short, it runs like this: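 Unlinked Zika NS2B hydrophilic domain/NS3 protease domain noncovalent complex (25 nM final) in 10 mM Tris-HCl pH 8.0, 0.01% Tween 20, with AMC peptide substrate. Fluorescence (ex 340, em 450 nm) change over 15 min, room temperature; percent inhibition fitted to 4-parameter Hill equation.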

Assay [2] has as its system Zika virus NS2B-NS3 protease (unlinked). Put plainly: Optimization of GU AMC qHTS for Zika virus inhibitors: Unlinked NS2B-NS3 protease assay (AID 1347151). Note: nearly all actives have a fitted effect of over 80% in size. In a few lines:
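Percent inhibition is derived from the 15-min change in AMC fluorescence, normalized against no-inhibitor and no-enzyme controls, then fitted to a 4-parameter Hill curve. Aprotinin was the intraplate control.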
Background: qHTS replaces the single test concentration by a dilution series.

For assay [3], the system named is Zika virus NS2B-NS3 protease (unlinked complex). Put plainly: Primary screen GU Rhodamine qHTS for Zika virus inhibitors: Unlinked NS2B-NS3 protease assay (AID 1347159). Note: nearly all actives have a fitted effect of over 60% in size. In short, it runs like this: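 Compounds, tested up to 114 microM, were incubated for 15 minutes with 25 nM unlinked NS2B-NS3 protease at pH 8.0. Cleavage of 1.5 microM Rhodamine110 substrate was then followed by fluorescence for 15 minutes.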

In assay [4] the test system is Zika virus NS2B-NS3 protease (linked construct). Put plainly: Primary screen NINDS Rhodamine qHTS for Zika virus inhibitors (AID 1347160). Note: nearly all actives have a fitted effect of over 55% in size. In short, it runs like this: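 Percent inhibition, normalized to uninhibited and enzyme-free controls, is fitted to a 4-parameter Hill equation. Fluorescence change comes from a 15-min cleavage of 1.5 microM bis-peptide Rhodamine110 substrate by 25 nM linked NS2B-NS3 at room temperature.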

Assay [5] has the same test system. Put plainly: Confirmatory screen NINDS AMC qHTS for Zika virus inhibitors (AID 1347152). Note: nearly all actives have a fitted effect of over 70% in size. In a few lines: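 In this dose-response qHTS, AMC release from 10 microM Bz-Nle-KRR-AMC by 1 nM linked protease is measured over 15 minutes (about 20% conversion) at pH 8.0. Percent inhibition is fitted to a 4-parameter Hill curve.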
Assay [6] can be described thus: Confirmatory screen GU Rhodamine qHTS for Zika virus inhibitors qHTS (AID 1347157). Note: nearly all actives have a fitted effect of over 70% in size. To be noted: purified enzyme assay, Rhodamine110 substrate fluorescence, 15 min. In a few lines:
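Enzyme 25 nM in Tris-HCl pH 8.0 + 0.01% Tween 20; compounds up to 114 microM, 15 min RT dark; + Rhod110 substrate 1.5 microM; read t0 and 15 min; delta fluorescence → % inhibition → 4-parameter Hill fit.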

Assay [7] in a line: Confirmatory screen NINDS Rhodamine qHTS for Zika virus inhibitors (AID 1347161). Note: nearly all actives have a fitted effect of over 60% in size. The conditions noted are these: purified enzyme assay, Rhodamine110 substrate fluorescence, 15 min. In a few lines: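 Kinetic fluorescence (Ex 480 nm, Em 540 nm) over 15 min with 1.5 microM Rhodamine110 peptide and 25 nM linked protease.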
For assay [8], the system named is Zika virus NS2B-NS3 protease (linked). Put plainly: 384 well plate NINDS AMC confirmatory qHTS for Zika virus inhibitors (AID 1347163). Note: nearly all actives have a fitted effect of over 50% in size. In short, it runs like this: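 Linked protease 5/30/60 nM final; cpds up to 1 mM final, ~15 min preinc. Substrate Ac-VKTGKR-AMC 30 microM final. RT, dark, 25 min; FI ex 355/em 460; normalized to no-enzyme/no-inhibitor ctrls.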
In assay [9] the test system is Zika virus NS2B-NS3 protease (linked construct). Put plainly: 384 well plate NINDS Rhodamine confirmatory qHTS for Zika virus inhibitors (AID 1347164). Note: nearly all actives have a fitted effect of over 65% in size. To be noted: rhodamine-110 peptide substrate fluorescence. In short, it runs like this:
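Compounds are incubated about 15 minutes with linked protease (5, 30 or 60 nM final). Rhodamine 110-tagged Ac-LKRR substrate (10 microM final) is added and fluorescence measured after 25 minutes.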

Molecules are shown by their SMILES. “And” between values parts separate entries of the source, which are not always exact repeats. Equal entries are not always repeated. Results filed as inconclusive are left out. Values without a mark were called inactive. The source made the active and inactive calls. Calls come from the whole dose curve; as a rule, active = well fitted curve in the direction sought with a large enough effect; inconclusive = small, poorly fitted or top-dose-only effect, or another doubt; inactive = no such curve, though single readings can be large; an effect the other way counts as inactive or inconclusive.
Potency is the fitted concentration of half-maximal effect.

Regarding `CC[C@@]1(c2ccccc2)NC(=O)N(C)C1=O`, the Potency entry in assay [1] is “inactive”.

Turning to `NS(=O)(=O)c1cc2c(cc1C(F)(F)F)NC(Cc1ccccc1)NS2(=O)=O` (stereo unspecified), the Potency result in [1] is “inactive”.

For the compound `Cn1cc[nH]c1=S`, the Potency entry in [1] was “inactive”.

As to `CCN(CC)CCOC(=O)C1(C2CCCCC2)CCCCC1`, the Potency entry in [2] and in [1] was “inactive” throughout.

With `CC(=O)OCC(=O)[C@@]1(O)CC[C@H]2[C@@H]3CCC4=CC(=O)CC[C@]4(C)[C@H]3C(=O)C[C@@]21C`, the Potency result in assay [2] and in assay [1] was “inactive” in each case.

Regarding `CC(C)(C(=O)O)c1ccc(C(O)CCCN2CCC(C(O)(c3ccccc3)c3ccccc3)CC2)cc1` (stereo unspecified), the Potency entry in assay [2], in assay [1], in assay [3] and in assay [4] was “inactive” throughout.

Take `CC1(C)Oc2ccc(C#N)cc2[C@@H](N2CCCC2=O)[C@@H]1O`: the Potency entry in assay [1] is “inactive”.

Turning to `CCCCCCCCCCCCCCCCCCOCC(O)CO` (stereo unspecified), the Potency result in assay [1] was “inactive”.

Take `O=C(O)[C@@H]1CSCN1`: the Potency result in assay [1] is “inactive”.

With `CCCCCCCCCCCCCCCC(=O)NCCO`, the Potency entry in assay [1] is “inactive”.

On to `CN1CCC[C@@H]1Cc1c[nH]c2ccc(CCS(=O)(=O)c3ccccc3)cc12`, for which the Potency entry in [2], in assay [1], in [3] and in assay [4] was “inactive” each time.

On to `NCC(=O)CCC(=O)O`, for which the Potency result in assay [1] is “inactive”.

With `C[C@@H](O)[C@H](N)C(=O)O`, in [1], the Potency entry was “inactive”.

With `CN(C)CCCN1c2ccccc2Sc2ccc(Cl)cc21`, the Potency result in assay [2] and in [1] was “inactive” throughout.

In the case of `CCN(CC)CCNC(=O)c1c(C)[nH]c(/C=C2\C(=O)Nc3ccc(F)cc32)c1C`, the Potency entry in assay [2] and in assay [1] was “inactive” throughout.

Consider `CCN(CC)CCNC(=O)c1cc(Cl)c(N)cc1OC`, for which the Potency entry in [2], in assay [1], in assay [3] and in [4] was “inactive” each time.

Turning to `N[C@@H](CSCCCO)C(=O)O`, the Potency entry in assay [1] is “inactive”.

With `Cc1cc(C(C#N)c2ccc(Cl)cc2)c(Cl)cc1NC(=O)c1cc(I)cc(I)c1O` (stereo unspecified), the Potency was 11.1 µM (active) in assay [5]; 3.98 µM (active) in assay [1]; 1.75 µM (active) and 1.56 µM (active) in [6]; 1.78 µM (active) in assay [3]; 3.16 µM (active) in assay [4]; 2.78 µM (active) and 2.21 µM (active) in assay [7]. Also, the Potency is 4.47 µM (active) in [8] and 1.78 µM (active) in assay [9].

On to `CC(C)(O)c1ccccc1CC[C@@H](SCC1(CC(=O)O)CC1)c1cccc(/C=C/c2ccc3ccc(Cl)cc3n2)c1`, for which the Potency in assay [5] is 27.1 µM (active); in assay [3] it was 3.16 µM (active); in assay [9] it was 112 µM (active). Also, the Potency result in assay [8] was “inactive”.

Regarding `O=C1c2c(O)cccc2Cc2cccc(O)c21`, the Potency result in [1] is “inactive”.

Take `Cc1ncc([N+](=O)[O-])n1CC(O)CCl` (stereo unspecified): the Potency entry in assay [1] is “inactive”.

`COc1ccc(Cl)cc1C(=O)NCCc1ccc(S(=O)(=O)NC(=O)NC2CCCCC2)cc1`: the Potency result in assay [2], in assay [1] and in [4] was “inactive” throughout.

As for `CCN(CC)CCCC(C)Nc1c2ccc(Cl)cc2nc2ccc(OC)cc12` (stereo unspecified), in assay [2], the Potency is 23.8 µM (active). Moreover, the Potency entry in [3] and in [4] was “inactive” each time.

Regarding `CCCn1cnc2c1c(=O)n(CCCCC(C)=O)c(=O)n2C`, the Potency result in [2] and in assay [1] was “inactive” throughout.

Consider `CCCCCCCCCCCCOS(=O)(=O)O`, for which the Potency entry in assay [1] is “inactive”.

Consider `CC(C(O)c1ccc(O)cc1)N1CCC(Cc2ccccc2)CC1` (stereo unspecified), for which the Potency entry in assay [2], in assay [1], in [3] and in [4] was “inactive” each time.

In the case of `CCCCc1ncc(/C=C(\Cc2cccs2)C(=O)O)n1Cc1ccc(C(=O)O)cc1`, the Potency entry in [2], in [1], in assay [3] and in assay [4] was “inactive” in each case.

Regarding `Cn1c(=O)c2c(ncn2CC2OCCO2)n(C)c1=O`, the Potency entry in assay [1], in [3] and in assay [4] was “inactive” throughout.

Take `O=C1Nc2ccc(Cl)cc2[C@@](C#CC2CC2)(C(F)(F)F)O1`: in assay [3], the Potency was 44.7 µM (active). Moreover, the Potency result in assay [4] is “inactive”.

Turning to `COc1ccc2[nH]c(S(=O)Cc3ncc(C)c(OC)c3C)nc2n1` (stereo unspecified), the Potency entry in [1], in [3] and in assay [4] was “inactive” in each case.

As for `CC/C=C(\C(=O)N[C@@H]1C(=O)N2C(C(=O)OCOC(=O)C(C)(C)C)=C(COC(N)=O)CS[C@H]12)c1csc(N)n1`, the Potency result in assay [1], in assay [3] and in [4] was “inactive” in each case.

As to `NC1CCN(c2cccc(Cl)n2)CC1`, the Potency result in assay [1] was “inactive”.

`CCN(CC)C(=O)Nc1ccc(OCC(O)CNC(C)(C)C)c(C(C)=O)c1` (stereo unspecified): the Potency entry in assay [1], in assay [3] and in assay [4] was “inactive” in each case.

Regarding `NC(=O)NC(=O)Cc1ccccc1`, the Potency result in [1] was “inactive”.

Consider `c1ccc(CN(CC2=NCCN2)c2ccccc2)cc1`, for which the Potency result in assay [1], in assay [3] and in assay [4] was “inactive” in each case.

As to `CCC(=O)Nc1ccc(O)cc1`, the Potency result in [1] is “inactive”.

Regarding `O=C(CCCN1CCN(c2ccccn2)CC1)c1ccc(F)cc1`, the Potency result in assay [1], in assay [3] and in assay [4] was “inactive” each time.

For `OCC(O)CN1CCN(c2ccccc2)CC1` (stereo unspecified), the Potency entry in [1], in assay [3] and in [4] was “inactive” throughout.

Turning to `[Cl][In]([Cl])[Cl]`, the Potency in assay [1] is 11.2 µM (active).

For the compound `CC1CC(OC(=O)C(O)c2ccccc2)CC(C)(C)N1C` (stereo unspecified), the Potency result in assay [1] was “inactive”.

For `CCCCN1CCCC[C@H]1C(=O)Nc1c(C)cccc1C`, the Potency entry in assay [1], in assay [3] and in assay [4] was “inactive” in each case.

For `O=c1cc[nH]c(=O)[nH]1`, the Potency result in assay [1] is “inactive”.

For the compound `C[C@@H]1C[C@H]2[C@@H]3C[C@H](F)C4=CC(=O)C=C[C@]4(C)[C@@]3(F)[C@@H](O)C[C@]2(C)[C@@]1(O)C(=O)CO`, the Potency entry in assay [1], in assay [3] and in assay [4] was “inactive” throughout.
